Measured values reported in paper PMC5540273 (PLoS ONE, 2017).

Legend:
Settings in all cases: concentration: 1 μM, replicates: in singlicate; n = 1
DAPK2 = tested on: DAPK2
DAPK3 = tested on: DAPK3
DCAMKL1 = tested on: T1, DCAMKL1
T1 construct: gene DCLK1

DCAMKL2 = tested on: T2, DCAMKL2
T2 construct: gene DCLK2

DCAMKL3 = tested on: T3, DCAMKL3
T3 construct: gene DCLK3

DDR1 = tested on: DDR1
DDR2 = tested on: DDR2
DLK = tested on: T4, DLK
T4 construct: gene MAP3K12

DMPK2 = tested on: T5, DMPK2
T5 construct: gene CDC42BPG

DMPK = tested on: DMPK
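Further: KINOMEscan kinase panel screen.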

In the case of `C[C@@H]1CCCCN1c1cc(-c2ccc3c(N)n[nH]c3c2)nc(N)n1` [GSK2258759], the “%Inh” value (DAPK2) is reported as 0%, the “%Inh” value (DAPK3) is reported as 19% and the “%Inh” value (DCAMKL1) is reported as 2%. For the same compound, the “%Inh” value (DCAMKL2) was 0%, the “%Inh” value (DCAMKL3) was 0% and the “%Inh” value (DDR1) was 0%. For the same compound, the “%Inh” value (DDR2) was 0%, the “%Inh” value (DLK) was 21% and the “%Inh” value (DMPK2) was 0%. For the same compound, the “%Inh” value (DMPK) was 0%.

For `Cc1ccc(C(=O)Nc2ccc(Nc3ccnc4cc(-c5ccccn5)ccc34)cc2O)cc1.Cl` [GW440146], the “%Inh” value (DAPK2) was 0%, the “%Inh” value (DAPK3) was 13% and the “%Inh” value (DCAMKL1) was 0%. The “%Inh” value (DCAMKL2) was 0%, the “%Inh” value (DCAMKL3) was 16% and the “%Inh” value (DDR1) was 12%. For the same compound, the “%Inh” value (DDR2) was 10%, the “%Inh” value (DLK) was 47% and the “%Inh” value (DMPK2) was 0%. For the same compound, the “%Inh” value (DMPK) was 0%.

`Cc1cccc(-c2nc(-c3ccc(S(C)(=O)=O)cc3)sc2-c2ccnc(NCCc3ccccc3)c2)c1` was tested, and the “%Inh” value (DAPK2) was 15%, the “%Inh” value (DAPK3) was 0% and the “%Inh” value (DCAMKL1) was 5%. The “%Inh” value (DCAMKL2) was 0%, the “%Inh” value (DCAMKL3) was 8% and the “%Inh” value (DDR1) was 98.1%. The “%Inh” value (DDR2) was 79%, the “%Inh” value (DLK) was 0% and the “%Inh” value (DMPK2) was 10%. For the same compound, the “%Inh” value (DMPK) was 16%.

With `Cc1cccc(-c2nc(Nc3ccc4[nH]ncc4c3)c3ccccc3n2)n1` [GW857175] the “%Inh” value (DAPK2) was 20%, the “%Inh” value (DAPK3) was 28% and the “%Inh” value (DCAMKL1) was 0%. For the same compound, the “%Inh” value (DCAMKL2) was 14%, the “%Inh” value (DCAMKL3) was 0% and the “%Inh” value (DDR1) was 39%. The “%Inh” value (DDR2) was 17%, the “%Inh” value (DLK) was 0% and the “%Inh” value (DMPK2) was 72%. The “%Inh” value (DMPK) was 4%.

For `O=C(Nc1n[nH]c2cc(-c3cccc(F)c3F)ccc12)C1CC1` [SB-733894], the “%Inh” value (DAPK2) was 24%, the “%Inh” value (DAPK3) was 35% and the “%Inh” value (DCAMKL1) was 21%. For the same compound, the “%Inh” value (DCAMKL2) was 0%, the “%Inh” value (DCAMKL3) was 0% and the “%Inh” value (DDR1) was 0%. For the same compound, the “%Inh” value (DDR2) was 0%, the “%Inh” value (DLK) was 0% and the “%Inh” value (DMPK2) was 0%. The “%Inh” value (DMPK) was 0%.

In the case of `Cn1cncc1-c1ccc2ncnc(Nc3ccc(OCc4ccccc4)cc3)c2c1` [GW320571], the “%Inh” value (DAPK2) is reported as 0%, the “%Inh” value (DAPK3) is reported as 56% and the “%Inh” value (DCAMKL1) is reported as 0%. For the same compound, the “%Inh” value (DCAMKL2) was 0%, the “%Inh” value (DCAMKL3) was 31% and the “%Inh” value (DDR1) was 18%. For the same compound, the “%Inh” value (DDR2) was 4%, the “%Inh” value (DLK) was 35% and the “%Inh” value (DMPK2) was 0%. The “%Inh” value (DMPK) was 9%.

`O=S(=O)(c1ccc(-c2ccnc3[nH]ccc23)cc1)N1CCCC1` [GSK846226] was tested, and the “%Inh” value (DAPK2) was 48%, the “%Inh” value (DAPK3) was 76% and the “%Inh” value (DCAMKL1) was 23%. The “%Inh” value (DCAMKL2) was 0%, the “%Inh” value (DCAMKL3) was 0% and the “%Inh” value (DDR1) was 0%. The “%Inh” value (DDR2) was 0%, the “%Inh” value (DLK) was 0% and the “%Inh” value (DMPK2) was 15%. For the same compound, the “%Inh” value (DMPK) was 3%.

In the case of `Cn1ccc2ncnc(Oc3ccc(Nc4nc5ccccc5[nH]4)cc3)c21`, the “%Inh” value (DAPK2) is reported as 0%, the “%Inh” value (DAPK3) is reported as 3% and the “%Inh” value (DCAMKL1) is reported as 0%. The “%Inh” value (DCAMKL2) was 0%, the “%Inh” value (DCAMKL3) was 0% and the “%Inh” value (DDR1) was 0%. For the same compound, the “%Inh” value (DDR2) was 16%, the “%Inh” value (DLK) was 0% and the “%Inh” value (DMPK2) was 0%. The “%Inh” value (DMPK) was 0%.

With `COc1cc(Nc2nccc(N3CCC(NC(=O)Nc4cc(C)ccc4C)C3)n2)cc(OC)c1OC` (centres unmarked) [GSK1379762] the “%Inh” value (DAPK2) was 0%, the “%Inh” value (DAPK3) was 7% and the “%Inh” value (DCAMKL1) was 0%. The “%Inh” value (DCAMKL2) was 12%, the “%Inh” value (DCAMKL3) was 0% and the “%Inh” value (DDR1) was 43%. The “%Inh” value (DDR2) was 10%, the “%Inh” value (DLK) was 30% and the “%Inh” value (DMPK2) was 22%. For the same compound, the “%Inh” value (DMPK) was 0%.

With `O=c1cc(N2CCOCC2)nc2n(Cc3cccc(Cl)c3Cl)ccn12` [GSK2286295] the “%Inh” value (DAPK2) was 7%, the “%Inh” value (DAPK3) was 15% and the “%Inh” value (DCAMKL1) was 5%. For the same compound, the “%Inh” value (DCAMKL2) was 0%, the “%Inh” value (DCAMKL3) was 20% and the “%Inh” value (DDR1) was 0%. The “%Inh” value (DDR2) was 0%, the “%Inh” value (DLK) was 0% and the “%Inh” value (DMPK2) was 0%. The “%Inh” value (DMPK) was 3%.

`CC(C)(C)c1ccc(C(=O)Nc2cn3cc(-c4cccnc4)ccc3n2)cc1` was tested, and the “%Inh” value (DAPK2) was 13%, the “%Inh” value (DAPK3) was 8% and the “%Inh” value (DCAMKL1) was 45%. The “%Inh” value (DCAMKL2) was 12%, the “%Inh” value (DCAMKL3) was 25% and the “%Inh” value (DDR1) was 24%. For the same compound, the “%Inh” value (DDR2) was 0%, the “%Inh” value (DLK) was 0% and the “%Inh” value (DMPK2) was 17%. The “%Inh” value (DMPK) was 5%.

In the case of `Cc1cc(NCC(c2ccccc2)c2ccccc2)nc(NCc2ccc(C(F)(F)F)cc2)n1` [GW497681], the “%Inh” value (DAPK2) is reported as 0%, the “%Inh” value (DAPK3) is reported as 0% and the “%Inh” value (DCAMKL1) is reported as 0%. The “%Inh” value (DCAMKL2) was 11%, the “%Inh” value (DCAMKL3) was 0% and the “%Inh” value (DDR1) was 0%. The “%Inh” value (DDR2) was 20%, the “%Inh” value (DLK) was 39% and the “%Inh” value (DMPK2) was 1%. The “%Inh” value (DMPK) was 0%.

With `Clc1cc(Cl)cc(Nc2ccnc(Nc3cc(Cl)cc(Cl)c3)n2)c1` [GSK175726] the “%Inh” value (DAPK2) was 19%, the “%Inh” value (DAPK3) was 23% and the “%Inh” value (DCAMKL1) was 0%. The “%Inh” value (DCAMKL2) was 0%, the “%Inh” value (DCAMKL3) was 0% and the “%Inh” value (DDR1) was 6%. For the same compound, the “%Inh” value (DDR2) was 24%, the “%Inh” value (DLK) was 11% and the “%Inh” value (DMPK2) was 18%. For the same compound, the “%Inh” value (DMPK) was 0%.

For `Fc1cccc(COc2nnc(-c3ccc4c(c3)CCO4)o2)c1`, the “%Inh” value (DAPK2) was 0%, the “%Inh” value (DAPK3) was 0% and the “%Inh” value (DCAMKL1) was 9%. The “%Inh” value (DCAMKL2) was 0%, the “%Inh” value (DCAMKL3) was 0% and the “%Inh” value (DDR1) was 0%. The “%Inh” value (DDR2) was 12%, the “%Inh” value (DLK) was 0% and the “%Inh” value (DMPK2) was 0%. For the same compound, the “%Inh” value (DMPK) was 0%.

For `CCn1c(-c2ccccn2)nc2cnccc21` [SB-736398], the “%Inh” value (DAPK2) was 0%, the “%Inh” value (DAPK3) was 13% and the “%Inh” value (DCAMKL1) was 5%. The “%Inh” value (DCAMKL2) was 0%, the “%Inh” value (DCAMKL3) was 0% and the “%Inh” value (DDR1) was 0%. The “%Inh” value (DDR2) was 39%, the “%Inh” value (DLK) was 53% and the “%Inh” value (DMPK2) was 0%. For the same compound, the “%Inh” value (DMPK) was 0%.

With `CN1C(=O)C(Nc2ccc(Cl)c(C(=O)O)c2)=C(c2ccc(Cl)cc2)C1=O` [SB-404290] the “%Inh” value (DAPK2) was 9%, the “%Inh” value (DAPK3) was 14% and the “%Inh” value (DCAMKL1) was 0%. For the same compound, the “%Inh” value (DCAMKL2) was 6%, the “%Inh” value (DCAMKL3) was 10% and the “%Inh” value (DDR1) was 0%. For the same compound, the “%Inh” value (DDR2) was 0%, the “%Inh” value (DLK) was 0% and the “%Inh” value (DMPK2) was 0%. The “%Inh” value (DMPK) was 0%.

With `O=C(Nc1n[nH]c2nc(-c3nccs3)c(Br)cc12)C1CC1` [SB-742251] the “%Inh” value (DAPK2) was 0%, the “%Inh” value (DAPK3) was 6% and the “%Inh” value (DCAMKL1) was 4%. For the same compound, the “%Inh” value (DCAMKL2) was 0%, the “%Inh” value (DCAMKL3) was 0% and the “%Inh” value (DDR1) was 0%. The “%Inh” value (DDR2) was 26%, the “%Inh” value (DLK) was 34% and the “%Inh” value (DMPK2) was 0%. The “%Inh” value (DMPK) was 0%.
